Experimental data reported in PubChem BioAssay (Tox21).
“And” between values parts separate entries of the source, which are not always exact repeats. Equal values may be shown once. Records with an inconclusive call do not appear. Entries that show only a call come without a potency. Some structures have more than one record in an assay (separate samples or runs), and their calls can disagree. The source made the active and inactive calls. Calls come from the whole dose curve; as a rule, active = well fitted curve in the direction sought with a large enough effect in the repeat runs; inconclusive = weak or mixed curves; inactive = no such curve, though single readings can be large; an effect the other way counts as inactive or inconclusive.

Columns and labels:
[1] = qHTS assay for identifying genotoxic compounds that show differential cytotoxicity against isogenic chicken DT40 cell lines with known DNA damage response pathways - wild type cell line (AID 743012); note: nearly all actives have a fitted effect of over 60% in size
Method in brief: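 300 wt DT40 cells/well; cpd (DMSO) pintool-transferred after ~0.5 h at 37 C/5% CO2; 40 h incubation; CellTiter-Glo added, 30 min RT; luminescence read.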

[2] = qHTS assay for identifying genotoxic compounds that show differential cytotoxicity against isogenic chicken DT40 cell lines with known DNA damage response pathways - Rev3 mutant cell line (AID 743014); note: nearly all actives have a fitted effect of over 55% in size; note: potency is the fitted concentration of half-maximal effect
[3] = qHTS assay for identifying genotoxic compounds that show differential cytotoxicity against isogenic chicken DT40 cell lines with known DNA damage response pathways - Rad54/Ku70 mutant cell line (AID 743015); note: nearly all actives have a fitted effect of over 60% in size

For `CC(C)C(=O)OCC(C)(C)C(OC(=O)C(C)C)C(C)C` (stereo not drawn), the Potency [1] was “inactive”, the Potency [2] was “inactive and 19.3 µM (active)” and the Potency [3] was “inactive”.
